The source of these data is PubChem BioAssay AID651947 (Broad Institute, 2012).

Potency and affinity values are given separately. Inconclusive results are not listed. A number with no mark means an inactive call.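 How the source made its calls: active means luminescence drop in HepG2 cells whose fitted half-effect dose is at most twice the top valid dose; inconclusive means flat curve with 30 to 70% signal loss, or unreliable fit; inactive means the rest.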

This experiment can be described thus: cytotoxicity in HepG2 cells, dose response, cytotoxicity control, cell-based, plate reader, dry powder (AID 651947). The conditions noted are these: HepG2 viability, ATP luminescence (CellTiter-Glo), 48 h, active compounds read low; at 26 µM unless noted.
Regarding `FC(F)(F)CNCCSc1nnc(-c2ccccc2)o1`, the max activity is -10% [at 12 µM].
For the compound `c1ccc(-c2nnc(SCc3cccnc3)o2)cc1`, the max activity was 17.3%.
`Fc1ccc(CSc2nnc(-c3ccc(Cl)cc3)o2)cc1`: the max activity was -47.5% [at 12 µM].
As for `c1ccc(CSc2nnc(C3CCCC3)o2)cc1`, the figure is -59.1% [at 6 µM]; as for `FC(F)(F)Oc1cccc(CSc2nnc(-c3ccccc3)o2)c1`, 19.6% [at 0.38 µM].
With `COc1ccc(-c2nnc(SCc3ccc(Cl)cc3)o2)cc1`, the max activity is -16.2% [at 0.38 µM].
Regarding `c1ccc(-n2cc(CSc3nnc(C4CCC4)o3)nn2)cc1`, the max activity is -30.4% [at 12 µM].
Consider `c1ccc(CSc2nnc(-c3ccc(-c4ccccc4)cc3)o2)cc1`, for which the max activity is 15.5%.
Turning to `c1ccc(Cn2cc(CSc3nnc(-c4ccccc4)o3)nn2)cc1`, the max activity was -41.8%.
For `c1ccc(CSc2nnc(-c3cccnc3)o2)cc1`, the max activity was -26.9% [at 0.8 µM].
Regarding `Fc1ccccc1CSc1nnc(-c2ccccc2)o1`, the max activity was -57.5%.
With `FC1(F)CCN(CCSc2nnc(-c3ccccc3)o2)CC1`, the max activity was -22.5% [at 1.6 µM].
With `c1ccc(-c2nnc(SCc3ncco3)o2)cc1`, the max activity was 8.06% [at 0.195 µM].
For the compound `Cc1cccc(CSc2nnc(-c3ccc(Cl)cc3)o2)n1`, the max activity was 26% [at 0.38 µM].
To `Cc1nnc(SCc2ccccc2)o1` belongs -55.2% [at 0.195 µM].
Take `c1ccc(CSc2nnc(C3CCCCC3)o2)cc1`: the max activity is 16.5% [at 3 µM].
For `COc1ccc(-c2nnc(SCc3ccccc3)o2)cc1`, the max activity was -23.7% [at 6 µM].
To `FC(F)(F)Oc1ccccc1-c1nnc(SCc2ccccc2)o1` belongs -9.41% [at 6 µM]; to `Fc1ccc(Cn2cc(CSc3nnc(C4CCC4)o3)nn2)cc1`, -41.8% [at 0.38 µM].
With `Clc1ccccc1CSc1nnc(-c2ccccc2)o1`, the max activity was 17.5% [at 0.195 µM].
As for `c1ccc(CSc2nnc(-c3ccncc3)o2)nc1`, the max activity is -29.6% [at 6 µM].
To `CS(=O)(=O)c1ccccc1CSc1nnc(-c2ccccc2)o1` belongs -12.5% [at 12 µM].
To `COc1ccccc1CSc1nnc(-c2ccccc2)o1` belongs -56.1% [at 6 µM].
`c1ccc(CCc2nnc(-c3ccccc3)o2)cc1`: the max activity is 27.6%.
To `O=C(Cc1ccccc1)C(C(=O)c1nnc(-c2ccccc2)o1)c1ccccc1` (stereo not given) belongs -29.7%; to `CN(Cc1ccccc1)c1nnc(-c2ccccc2)o1`, -28.2%; to `CCSc1nnc(-c2ccccc2)o1`, 23.2% [at 12 µM].
To `Cc1cccc(-c2nnc(SCc3ccccc3)o2)c1` belongs -20.2% [at 0.38 µM]; to `Cc1ccc(-c2nnc(SCc3ccccc3)o2)cc1`, 15.2% [at 3 µM]; to `c1ccc(Cn2cc(CSc3nnc(C4CCC4)o3)nn2)cc1`, -18.3% [at 0.38 µM].
As for `Fc1ccc(Cn2cc(CSc3nnc(C4CCCC4)o3)nn2)cc1`, the figure is -18.5% [at 6 µM]; as for `O=C(Cc1ccccc1)c1nnc(-c2ccccc2)o1`, -24.7% [at 0.8 µM].
For `N#Cc1cccc(-c2nnc(SCc3ccccc3)o2)c1`, the max activity was 15.2%.
To `FC(F)(F)c1ccccc1-c1nnc(SCc2ccccc2)o1` belongs 15.6% [at 1.6 µM]; to `c1ccc(-c2nnc(SC3CCCCC3)o2)cc1`, -38.4%.
